Assay results from the supplement of paper PMC12645437, “Orthogonal IMiD-Degron Pairs Induce Selective Protein Degradation in Cells” (ACS Chemical Biology, 2025).
In all, about 8,300 sequences were measured (“log2 fold change of degron read counts, EGFP-low vs EGFP+ sorted cells (limma voom), compound-induced degradation”: median about -1.1, highest 2% from about 3.2 on). The entries come from a sample that favours the highest values as a whole.

Molecular target: T1, CRBN, Q96SW2
T1 chain: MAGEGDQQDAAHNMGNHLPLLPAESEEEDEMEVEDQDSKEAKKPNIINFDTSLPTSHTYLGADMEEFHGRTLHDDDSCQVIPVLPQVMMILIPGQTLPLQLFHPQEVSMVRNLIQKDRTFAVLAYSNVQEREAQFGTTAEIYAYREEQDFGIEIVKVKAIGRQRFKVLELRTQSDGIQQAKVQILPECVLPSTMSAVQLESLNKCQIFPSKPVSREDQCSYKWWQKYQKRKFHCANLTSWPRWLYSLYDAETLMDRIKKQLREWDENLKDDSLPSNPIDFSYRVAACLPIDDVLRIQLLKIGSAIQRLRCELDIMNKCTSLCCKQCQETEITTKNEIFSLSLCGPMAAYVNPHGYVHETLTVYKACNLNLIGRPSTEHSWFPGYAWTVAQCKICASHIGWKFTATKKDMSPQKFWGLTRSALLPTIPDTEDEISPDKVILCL
Test: log2 fold change of degron read counts, EGFP-low vs EGFP+ sorted cells (limma voom), compound-induced degradation; higher = more compound-induced degradation of the degron-EGFP fusion; degrons are variants of IKZF1/3 zinc finger 2; compound dose not given here
Conditions: Jurkat, 18 h

[1] = compound: compound 19 (5-tert-butyl-thalidomide)
[2] = compound: compound 22 (5-morpholino-thalidomide)
[3] = compound: compound 33 (diphenyl IMiD analogue)
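Note: pooled lentiviral library of zinc finger degron-EGFP fusions in mCherry-positive Jurkat cells, FACS-sorted after compound exposure, with degron abundance counted by next-generation sequencing.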

Q: With FDCPICGAEFTQKGNLLRHIKL [46F_47D_49P_50I_52G_53A_54E_55F_67L_, Q9UKT9] as the sequence, how does the “log2 fold change of degron read counts” value [1] read?
A: -0.0781

Q: What about the “log2 fold change of degron read counts” value [2] of the same sequence?
A: -0.933

Q: What about the “log2 fold change of degron read counts” value [3] of the same sequence?
A: 1.14

Q: And the “log2 fold change of degron read counts” value (compound: thalidomide)?
A: 0.579

Q: With FDCNVCGALFTQKGNLLRHIKL [46F_47D_49N_50V_52G_53A_54L_55F_67L_, Q9UKT9] as the sequence, how does the “log2 fold change of degron read counts” value [1] read?
A: -2.45

Q: And the “log2 fold change of degron read counts” value [2]?
A: -2.67

Q: What about the “log2 fold change of degron read counts” value [3] of the same sequence?
A: -0.75

Q: And the “log2 fold change of degron read counts” value (compound: thalidomide)?
A: -0.856

Q: What does the source list for FRCPICGHEFTQKGNLLRHIKL [46F_47R_49P_50I_52G_53H_54E_55F_67L_, Q9UKT9]?
A: log2 fold change of degron read counts [1]: -2.68; log2 fold change of degron read counts [2]: -2.48; log2 fold change of degron read counts [3]: -1.5; log2 fold change of degron read counts (compound: thalidomide): -1.35

Q: FTCEQCGAHFTQKGNLLRHIKL [46F_47T_49E_50Q_52G_53A_54H_55F_67L_, Q9UKT9] was tested. Which “log2 fold change of degron read counts” value [1] did it give?
A: -1.82

Q: What about the “log2 fold change of degron read counts” value [2] of the same sequence?
A: -1.63

Q: And the “log2 fold change of degron read counts” value [3]?
A: -0.151

Q: What about the “log2 fold change of degron read counts” value (compound: thalidomide) of the same sequence?
A: -0.624

Q: Which “log2 fold change of degron read counts” value [1] does the source give for FVCNQCGHNFTQKGNLLRHIKL [46F_47V_49N_50Q_52G_53H_54N_55F_67L_, Q9UKT9] here?
A: -3

Q: What about the “log2 fold change of degron read counts” value [2] of the same sequence?
A: -3.4

Q: What about the “log2 fold change of degron read counts” value [3] of the same sequence?
A: -2.99

Q: What about the “log2 fold change of degron read counts” value (compound: thalidomide) of the same sequence?
A: -3.15

Q: How did the “log2 fold change of degron read counts” value [1] turn out when FACEICGAKFTQKGNLLRHIKL [46F_47A_49E_50I_52G_53A_54K_55F_67L_, Q9UKT9] was run?
A: 3.82

Q: And the “log2 fold change of degron read counts” value [2]?
A: 1.86

Q: And the “log2 fold change of degron read counts” value [3]?
A: -1.82

Q: What about the “log2 fold change of degron read counts” value (compound: thalidomide) of the same sequence?
A: 1.35

Q: What does the source list for FICEICGAKFTQKGNLLRHIKL [46F_47I_49E_50I_52G_53A_54K_55F_67L_, Q9UKT9]?
A: log2 fold change of degron read counts [1]: 0.419; log2 fold change of degron read counts [2]: 2.07; log2 fold change of degron read counts [3]: 0.709; log2 fold change of degron read counts (compound: thalidomide): 2.61

Q: Which results are given for FGCEICGAKFTQKGNLLRHIKL [46F_47G_49E_50I_52G_53A_54K_55F_67L_, Q9UKT9]?
A: log2 fold change of degron read counts [1]: 3.49; log2 fold change of degron read counts [2]: 1.63; log2 fold change of degron read counts [3]: -1.11; log2 fold change of degron read counts (compound: thalidomide): 1.73

Q: Which results are given for FVCEICGAKFTQKGNLLRHIKL [46F_47V_49E_50I_52G_53A_54K_55F_67L_, Q9UKT9]?
A: log2 fold change of degron read counts [1]: 1.42; log2 fold change of degron read counts [2]: 1.89; log2 fold change of degron read counts [3]: 0.387; log2 fold change of degron read counts (compound: thalidomide): 3.07

Q: With FRCEICGAKFTQKGNLLRHIKL [46F_47R_49E_50I_52G_53A_54K_55F_67L_, Q9UKT9] as the sequence, how does the “log2 fold change of degron read counts” value [1] read?
A: -0.269

Q: And the “log2 fold change of degron read counts” value [2]?
A: -0.354

Q: What about the “log2 fold change of degron read counts” value [3] of the same sequence?
A: 0.56

Q: And the “log2 fold change of degron read counts” value (compound: thalidomide)?
A: 1.68

Q: Which results are given for FMCEICGAKFTQKGNLLRHIKL [46F_47M_49E_50I_52G_53A_54K_55F_67L_, Q9UKT9]?
A: log2 fold change of degron read counts [1]: 0.747; log2 fold change of degron read counts [2]: -0.267; log2 fold change of degron read counts [3]: 0.58; log2 fold change of degron read counts (compound: thalidomide): 1.27

Q: For FTCEICGAKFTQKGNLLRHIKL [46F_47T_49E_50I_52G_53A_54K_55F_67L_, Q9UKT9], which “log2 fold change of degron read counts” value [1] is on record?
A: 0.913

Q: And the “log2 fold change of degron read counts” value [2]?
A: 1.9

Q: And the “log2 fold change of degron read counts” value [3]?
A: 0.245

Q: And the “log2 fold change of degron read counts” value (compound: thalidomide)?
A: 2.71

Q: For FWCEICGAKFTQKGNLLRHIKL [46F_47W_49E_50I_52G_53A_54K_55F_67L_, Q9UKT9], which “log2 fold change of degron read counts” value [1] is on record?
A: 3.96

Q: What about the “log2 fold change of degron read counts” value [2] of the same sequence?
A: 3.75

Q: And the “log2 fold change of degron read counts” value [3]?
A: 1.53

Q: What about the “log2 fold change of degron read counts” value (compound: thalidomide) of the same sequence?
A: 1.31

Q: Which “log2 fold change of degron read counts” value [1] does the source give for FFCNQCGAAFTQKGNLLRHIKL [46F_47F_49N_50Q_52G_53A_54A_55F_67L_, Q9UKT9] here?
A: -1.05

Q: What about the “log2 fold change of degron read counts” value [2] of the same sequence?
A: -0.697

Q: What about the “log2 fold change of degron read counts” value [3] of the same sequence?
A: -0.811

Q: And the “log2 fold change of degron read counts” value (compound: thalidomide)?
A: -1.91

Q: How did the “log2 fold change of degron read counts” value [1] turn out when LMCPICGFICTQKGNLLRHIKL [46L_47M_49P_50I_52G_53F_54I_55C_67L_, Q9UKT9] was run?
A: -0.334

Q: And the “log2 fold change of degron read counts” value [2]?
A: 0.292

Q: And the “log2 fold change of degron read counts” value [3]?
A: 2.06

Q: And the “log2 fold change of degron read counts” value (compound: thalidomide)?
A: 1.27

Q: Which results are given for LRCNQCGFGCTQKGNLLRHIKL [46L_47R_49N_50Q_52G_53F_54G_55C_67L_, Q9UKT9]?
A: log2 fold change of degron read counts [1]: -1.13; log2 fold change of degron read counts [2]: -1.8; log2 fold change of degron read counts [3]: -1.41; log2 fold change of degron read counts (compound: thalidomide): -1.08

Q: Which results are given for FFCSVCGHEFTQKGNLLRHIKL [46F_47F_49S_50V_52G_53H_54E_55F_67L_, Q9UKT9]?
A: log2 fold change of degron read counts [1]: -2.81; log2 fold change of degron read counts [2]: -3.34; log2 fold change of degron read counts [3]: -3.2; log2 fold change of degron read counts (compound: thalidomide): -2.56

Q: With FCCPICGAMFTQKGNLLRHIKL [46F_47C_49P_50I_52G_53A_54M_55F_67L_, Q9UKT9] as the sequence, how does the “log2 fold change of degron read counts” value [1] read?
A: 1.6

Q: What about the “log2 fold change of degron read counts” value [2] of the same sequence?
A: 1.26

Q: And the “log2 fold change of degron read counts” value [3]?
A: 2.22

Q: And the “log2 fold change of degron read counts” value (compound: thalidomide)?
A: 1.23

Q: What does the source list for FSCNQCGHTFTQKGNLLRHIKL [46F_47S_49N_50Q_52G_53H_54T_55F_67L_, Q9UKT9]?
A: log2 fold change of degron read counts [1]: -2.44; log2 fold change of degron read counts [2]: -2.51; log2 fold change of degron read counts [3]: -2.85; log2 fold change of degron read counts (compound: thalidomide): -2.59

Q: What does the source list for FMCNVCGADFTQKGNLLRHIKL [46F_47M_49N_50V_52G_53A_54D_55F_67L_, Q9UKT9]?
A: log2 fold change of degron read counts [1]: -2.78; log2 fold change of degron read counts [2]: -2.8; log2 fold change of degron read counts [3]: 1.31; log2 fold change of degron read counts (compound: thalidomide): -1.76

Q: Which results are given for LYCPICGFICTQKGNLLRHIKL [46L_47Y_49P_50I_52G_53F_54I_55C_67L_, Q9UKT9]?
A: log2 fold change of degron read counts [1]: 2.94; log2 fold change of degron read counts [2]: 2.9; log2 fold change of degron read counts [3]: 1.98; log2 fold change of degron read counts (compound: thalidomide): 0.937

Q: With FSCNVCGAPFTQKGNLLRHIKL [46F_47S_49N_50V_52G_53A_54P_55F_67L_, Q9UKT9] as the sequence, how does the “log2 fold change of degron read counts” value [1] read?
A: 0.819

Q: And the “log2 fold change of degron read counts” value [2]?
A: 0.453

Q: What about the “log2 fold change of degron read counts” value [3] of the same sequence?
A: -0.105

Q: What about the “log2 fold change of degron read counts” value (compound: thalidomide) of the same sequence?
A: 0.146

Q: Which results are given for FVCEICGAGFTQKGNLLRHIKL [46F_47V_49E_50I_52G_53A_54G_55F_67L_, Q9UKT9]?
A: log2 fold change of degron read counts [1]: 1.53; log2 fold change of degron read counts [2]: 3.07; log2 fold change of degron read counts [3]: 1.92; log2 fold change of degron read counts (compound: thalidomide): 3.23

Q: Which “log2 fold change of degron read counts” value [1] does the source give for FMCEICGAGFTQKGNLLRHIKL [46F_47M_49E_50I_52G_53A_54G_55F_67L_, Q9UKT9] here?
A: 2.81

Q: What about the “log2 fold change of degron read counts” value [2] of the same sequence?
A: 1.95

Q: What about the “log2 fold change of degron read counts” value [3] of the same sequence?
A: 2.73

Q: What about the “log2 fold change of degron read counts” value (compound: thalidomide) of the same sequence?
A: 1.31

Q: How did the “log2 fold change of degron read counts” value [1] turn out when FKCEICGAGFTQKGNLLRHIKL [46F_47K_49E_50I_52G_53A_54G_55F_67L_, Q9UKT9] was run?
A: 2.69

Q: And the “log2 fold change of degron read counts” value [2]?
A: -0.466

Q: And the “log2 fold change of degron read counts” value [3]?
A: -0.772

Q: What about the “log2 fold change of degron read counts” value (compound: thalidomide) of the same sequence?
A: 0.328

Q: How did the “log2 fold change of degron read counts” value [1] turn out when FCCEICGAGFTQKGNLLRHIKL [46F_47C_49E_50I_52G_53A_54G_55F_67L_, Q9UKT9] was run?
A: 3.68

Q: And the “log2 fold change of degron read counts” value [2]?
A: 2.09

Q: What about the “log2 fold change of degron read counts” value [3] of the same sequence?
A: 1.63

Q: What about the “log2 fold change of degron read counts” value (compound: thalidomide) of the same sequence?
A: 1.42

Q: What does the source list for FSCEICGAGFTQKGNLLRHIKL [46F_47S_49E_50I_52G_53A_54G_55F_67L_, Q9UKT9]?
A: log2 fold change of degron read counts [1]: 3.39; log2 fold change of degron read counts [2]: 1.57; log2 fold change of degron read counts [3]: 1.23; log2 fold change of degron read counts (compound: thalidomide): 0.613

Q: FICPICGRGFTQKGNLLRHIKL [46F_47I_49P_50I_52G_53R_54G_55F_67L_, Q9UKT9] was tested. Which “log2 fold change of degron read counts” value [1] did it give?
A: -2.06

Q: And the “log2 fold change of degron read counts” value [2]?
A: -1.04

Q: What about the “log2 fold change of degron read counts” value [3] of the same sequence?
A: -0.776

Q: What about the “log2 fold change of degron read counts” value (compound: thalidomide) of the same sequence?
A: 0.0621
